Measurements reported in PubChem BioAssay AID463173 (ICCB-Longwood Screening Facility, Harvard Medical School, 2010).
The campaign covered roughly 52,000 compounds. About 1,700 (3.3%) were called active. The entries come from a sample that favours actives as a whole. Values without a mark were called inactive. Cut-off read from the data, not from the text of the source: active = survival mostly below about 52% (no sharp cut-off); inactive = mostly above about 56%.

tested on: Wild type; assay: growth inhibition of S. aureus wild type versus tarO mutant, primary screen, teichoic acid synthesis inhibitors, RN4220, OD600 (AID 463173); details: S. aureus RN4220 wild type/DeltatarO growth, OD600, 18 h, active compounds read low, screened at 18.75 µg/mL (by protocol)

First: O=c1c(-c2cc(-c3ccccc3)nc3c2COc2ccc(Cl)cc2-3)coc2ccccc12
Second: O=C(Cn1c(=O)nc(-c2ccccc2)c2cc(Cl)ccc21)NCCc1ccccc1
The survival of the first is higher: 75% for the first, 69% for the second.

Going from `COc1cc(C(=O)Nc2nonc2-c2ccc(Cl)cc2)cc(OC)c1OC` to `Cc1ccc(Cl)cc1NC(=O)c1ccc(-c2nc(CSc3ccccc3)c(C)o2)cc1`, the survival falls from 94% to 55%.

Compared with `CCC1CCCCN1C(=O)Cn1c(=O)cc(C(F)(F)F)c2c(C)nn(C)c21` (stereo unspecified), `CCOC(=O)C1CCN(C(=O)CSc2c3c(nc4ccc(Cl)cc24)CCCC3)CC1` is lower in survival: 68% for the first, 56% for the second.

`Cc1ccc(-c2cc(C(=O)NCc3ccccc3)c3c(-c4ccc(C)cc4)[nH]nc3n2)cc1` and `CCOc1ccc(C(=O)Nc2ccc(-c3cc4ccccc4oc3=O)cc2)cc1Br` are the same in survival: 75% for the first, 75% for the second.

Going from `CCCCOC(=O)c1ccc(NC(=O)c2cc(=O)c3ccccc3o2)cc1` to `O=C(Nc1ccc(NC(=O)c2cc3ccccc3o2)cc1)c1ccccc1`, the survival falls from 93% to 80%.

Compared with `Cc1ccc(NC(=O)/C=C/c2ccccc2Cl)cc1Cl`, `CCN(CC)c1cc(C)c2cc(NC(=O)/C=C/c3ccccc3Cl)ccc2n1` is lower in survival: 97% for the first, 76% for the second.

Compared with `CC(C)CC(=O)Nc1ccc(C(=O)OCc2cc(=O)n3nc(C4CCCCC4)sc3n2)cc1`, `CC(C)CC(=O)Nc1ccc(C(=O)OCc2cc(=O)n3nc(C(C)C)sc3n2)cc1` is higher in survival: 47% for the first, 138% for the second.

Compared with `CCC12C=CCN3CCC4(c5ccc(OC)cc5NC4C(O)(C(=O)OC)C1OC(C)=O)C32` (stereo unspecified), `CCN1CCC(N(Cc2cccc(OC)c2)C(=O)Nc2ccc(C)cc2Cl)CC1` is lower in survival: 100% for the first, 53% for the second.

First: Cc1ccc(-c2nc(CN(C)C)cc(CN(C)C)c2O)cc1
Second: Cc1ccc(-c2nn(CCC(N)=O)c(=O)c3ccccc23)cc1
The survival of the first is higher: 121% for the first, 65% for the second.

Going from `CCOC(=O)CC(N)c1ccc2c(c1)OCO2` (stereo unspecified) to `CCN1CCC(N(Cc2ccc3c(c2)OCO3)C(=O)Nc2cccc(C)c2C)CC1`, the survival falls from 111% to 83%.

Going from `O=c1c2cc3c(cc2n(Cc2ccccc2)c(=O)n1Cc1nc(-c2ccccc2)no1)OCO3` to `O=c1c2sc3ccccc3c2n(Cc2cccc(Cl)c2)c(=O)n1Cc1ccco1`, the survival falls from 112% to 68%.

First: Nc1ccc2nc(SCCOc3ccccc3)sc2c1
Second: COc1ccc2nc(SCC(O)c3cccc(Br)c3)[nH]c2c1 (stereo unspecified)
The survival of the first is higher: 108% for the first, 84% for the second.

First: O=C(Nc1c[nH]c2cc(Cl)ccc2c1=O)N1CCCCC1
Second: CCc1ccccc1NS(=O)(=O)c1ccc2[nH]cc(C(=O)N3CCCCC3)c(=O)c2c1
The survival of the first is lower: 85% for the first, 127% for the second.

Going from `CSc1ccc(CNC(=O)Cn2nc(N3CCN(c4ccccc4)CC3)ccc2=O)cc1` to `O=C(Cn1nc(Cc2cccnc2)c2ccccc2c1=O)N1CCN(c2ccc(F)cc2)CC1`, the survival rises from 64% to 89%.

First: CCCOc1ccc(NC(=O)CC2C(=O)N(c3ccc(F)cc3)C(=O)N2CC(C)C)cc1 (stereo unspecified)
Second: CCCOc1ccc(NC(=O)CC2C(=O)N(c3ccc(C)cc3)C(=O)N2C(C)C)cc1 (stereo unspecified)
The survival of the first is lower: 75% for the first, 133% for the second.

Compared with `CCN1CCOC(=O)C1CC(=O)Nc1ccc(C(C)=O)cc1` (stereo unspecified), `CCN1CCOC(=O)C1CC(=O)Nc1ccc(Br)cc1` (stereo unspecified) is lower in survival: 65% for the first, 38% for the second.

First: COC(=O)c1ccc(NC(=O)CC2C(=O)N(c3cccc(OC)c3)C(=O)N2C(C)C)cc1 (stereo unspecified)
Second: COC(=O)c1ccc(NC(=O)CC2C(=O)N(c3ccc(F)cc3)C(=O)N2Cc2ccc(OC)cc2)cc1 (stereo unspecified)
The survival of the first is lower: 78% for the first, 131% for the second.

First: COc1ccc(CN2C(=O)N(c3ccc(F)cc3)C(=O)C2CC(=O)Nc2ccccc2)cc1 (stereo unspecified)
Second: CCOC(=O)c1ccc(NC(=O)CC2C(=O)N(c3ccc(F)cc3)C(=O)N2Cc2ccc(C)cc2)cc1 (stereo unspecified)
The survival of the first is higher: 79% for the first, 61% for the second.

First: O=C(CSc1nc(=O)n(Cc2ccco2)c2c1CCC2)Nc1ccccc1C(F)(F)F
Second: O=C(CSc1c2c(nc3cc(Cl)ccc13)CCCC2)N1CCN(c2ccccc2)CC1
The survival of the first is higher: 138% for the first, 44% for the second.

First: Cc1ccccc1CNC(=O)c1ccc2c(c1)c(C)c(C)n2C
Second: COc1ccccc1CNC(=O)c1oc2ccc3c(c2c1C)C(=O)CC(C)(C)O3
The survival of the first is lower: 58% for the first, 59% for the second.

First: CC1CCCN(c2ccc(C(=O)NCc3ccccc3)cn2)C1 (stereo unspecified)
Second: CCCn1cc(S(=O)(=O)c2ccccc2)c(=O)c2cc(F)c(N3CCCC(C)C3)cc21 (stereo unspecified)
The survival of the first is higher: 103% for the first, 71% for the second.

First: CCc1cccc(NC(=O)CSc2nncn3c2cc2sccc23)c1
Second: CCc1cccc(C)c1NC(=O)C(CC)Sc1nncn2c1cc1occc12 (stereo unspecified)
The survival of the first is lower: 73% for the first, 78% for the second.

Compared with `CCOc1cccc2sc(NC(=O)CS(=O)(=O)c3ccc(C)cc3)nc12`, `CCc1cccc(C)c1NS(=O)(=O)c1ccc(-n2cccn2)cc1` is higher in survival: 72% for the first, 128% for the second.

Going from `Cc1cccn2c(=O)c(C(=O)N3CCN(c4ccc(Cl)cc4)CC3)cnc12` to `O=C(CSc1c2c(nc3ccc(Cl)cc13)CCCC2)N1CCN(c2ccc(Cl)cc2)CC1`, the survival falls from 87% to 53%.

First: CCCSCCCNC(=O)C1CCCN(C(=O)c2cnn(-c3ccccc3)c2-n2cccc2)C1 (stereo unspecified)
Second: O=C(NC1CC2CCCC(C1)N2CC(=O)N1CCCc2ccccc21)c1ccccc1 (stereo unspecified)
The survival of the first is higher: 107% for the first, 97% for the second.

Going from `Cc1ccc(OC(C)C(=O)NCC2(N3CCOCC3)CCCCC2)cc1C` (stereo unspecified) to `Cc1ccc(OCC(=O)OCc2cc(=O)n3nc(C4CCCCC4)sc3n2)cc1C`, the survival falls from 86% to 79%.

First: CC1CCCN(Cc2c(O)ccc3c(=O)c(-c4ccc(Cl)cc4)c(C(F)(F)F)oc23)C1 (stereo unspecified)
Second: O=c1c(N2CCN(c3cccc(C(F)(F)F)c3)CC2)csc2ccc(Cl)cc12
The survival of the first is lower: 71% for the first, 74% for the second.

First: CCc1ccc(CNC(=O)c2ccc3c(c2)nc2n3CCOC2)cc1
Second: Cc1ccc(CNC(=O)CSc2c3c(nc4cc(Cl)ccc24)CCCC3)cc1
The survival of the first is higher: 111% for the first, 83% for the second.

Compared with `CN(C(=O)C1CCN(c2ncnc3c2nc2n3CCCCC2)CC1)c1ccccc1F`, `O=C(CSc1c2c(nc3cc(Cl)ccc13)CCCC2)N1CCN(c2ccccc2F)CC1` is higher in survival: 60% for the first, 69% for the second.

Going from `O=C(CSc1c2c(nc3ccc(Cl)cc13)CCCC2)N1CCCCC1` to `CCC(C)NC(=O)CSc1c2c(nc3cc(Cl)ccc13)CCCC2` (stereo unspecified), the survival rises from 29% to 82%.

Going from `COCCNC(=O)CSc1c2c(nc3cc(Cl)ccc13)CCCC2` to `CC(C)CCNC(=O)CN1C(=O)CCn2nc(-c3cn(C)c4ccccc34)cc21`, the survival rises from 71% to 87%.

First: CCCCN1C(=O)CN(C2CCCCCC2)C(=O)C1c1ccc(OCC)c(OC)c1 (stereo unspecified)
Second: CCOc1ccc(C2CC(=O)c3c([nH]c(C(=O)OC4CCCCCC4)c3C)C2)cc1 (stereo unspecified)
The survival of the first is lower: 78% for the first, 79% for the second.

First: CCCCNc1nc2c(S(=O)(=O)c3ccc(Cl)cc3)nnn2c2ccsc12
Second: Cc1ccccc1CNC(=O)C(=O)NCC(c1cccs1)S(=O)(=O)c1ccc(Cl)cc1 (stereo unspecified)
The survival of the first is higher: 89% for the first, 74% for the second.

First: CNC(=O)c1ccc2c(c1)N=C(C)c1cc(C)ccc1S2
Second: CC1=Nc2cc(C(=O)N3CCC(C)CC3)ccc2Sc2ccc(Cl)cc21
The survival of the first is lower: 80% for the first, 81% for the second.

Compared with `CCOC(=O)C1CCN(C(=O)c2ccc3c(c2)N=C(CC)c2cc(C)ccc2S3)CC1`, `CCCC1=Nc2cc(C(=O)N3CCC(C)CC3)ccc2Sc2ccc(C)cc21` is higher in survival: 29% for the first, 107% for the second.

Compared with `COc1ccccc1-c1c(C)nn2c(N3CCN(c4ccc(F)cc4)CC3)cc(C)nc12`, `Cc1ccc(S(=O)(=O)N2CCN(Cc3cc(=O)n4nc(-c5ccccc5Cl)sc4n3)CC2)cc1` is lower in survival: 88% for the first, 64% for the second.

Going from `CCOC(=O)c1c(S(=O)(=O)NCC(=O)Nc2cc(C)ccc2C)c(C)n(C)c1C` to `CCn1cc(S(=O)(=O)c2ccccc2)c(=O)c2cc(F)c(F)cc21`, the survival rises from 66% to 82%.

Going from `Cn1c(=O)n(-c2cccc(Cl)c2)c(=O)c2sc3ccccc3c21` to `O=C(CCc1ccccc1)Nc1nnc(CCN2CCCCC2)s1`, the survival rises from 71% to 97%.

For `CC(C)OC(=O)CSc1nnc(CNc2ccc(F)cc2)n1C1CCCCC1`, the survival was 108%.

With `CCCCOC(=O)c1cccc(NC(=O)c2cc3ccccc3o2)c1` the survival was 0% (active).
With `CCCCOC(=O)c1cccc(NC(=O)/C=C/c2ccccc2Cl)c1` the survival was 7% (active).
With `Brc1ccc2nc(SCCOc3ccccc3)[nH]c2c1` the survival was 0% (active).
For `COC(=O)c1ccc(NC(=O)CC2C(=O)N(c3ccccc3)C(=O)N2Cc2ccc(F)cc2)cc1` (stereo unspecified), the survival was 14% (active).
With `CCc1ccc(NC(=O)CC2C(=O)OCCN2CC)cc1` (stereo unspecified) the survival was -15% (active).
In the case of `CCc1ccc(NC(=O)CC2C(=O)N(c3ccccc3)C(=O)N2C(C)C)cc1` (stereo unspecified), the survival is reported as -6% (active).
With `CCCOc1ccc(NC(=O)CC2C(=O)N(c3ccccc3)C(=O)N2Cc2ccc(F)cc2)cc1` (stereo unspecified) the survival was -1% (active).
For `CC1CCN(C(=O)CSc2c3c(nc4ccc(Cl)cc24)CCCC3)CC1`, the survival was -1% (active).
In the case of `CC1CCN(C(=O)CSc2c3c(nc4cc(Cl)ccc24)CCCC3)CC1`, the survival is reported as 10% (active).
With `CC1CCCN(C(=O)CSc2c3c(nc4cc(Cl)ccc24)CCCC3)C1` (stereo unspecified) the survival was -1% (active).
In the case of `CC1CCCCN1C(=O)CSc1c2c(nc3cc(Cl)ccc13)CCCC2` (stereo unspecified), the survival is reported as -1% (active).
In the case of `CCC1=Nc2cc(C(=O)N3CCC(C)CC3)ccc2Sc2ccc(C)cc21`, the survival is reported as -1% (active).
For `CC1=Nc2cc(C(=O)N3CCCCC3)ccc2Sc2ccc(C)cc21`, the survival was 3% (active).
For `CCN1CCC(N(Cc2cccc(OC)c2)C(=O)Nc2cccc(C)c2C)CC1`, the survival was -3% (active).
